This is an account of results in PubChem BioAssay (Tox21).

A short description of test [1]: Human pregnane X receptor (PXR) small molecule agonists, qHTS cell viability counter screen (AID 1346977). Further: nearly all actives have a fitted effect of over 50% in size. Further: potency means the concentration at half of the fitted maximal effect. In a few lines: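 PXR-Luc HepG2 cells in medium with 5% charcoal-stripped FBS were pre-incubated 5hr, then exposed to compounds for 24hr at 37C. Viability was read in the same wells by CellTiter-Fluor fluorescence, reagent added after 23hr with a 1hr incubation.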
On the technique in general: qHTS replaces the single test concentration by a dilution series.

A short description of test [2]: Caspase-3/7 induction in HepG2 cells by small molecules, qHTS assay (AID 1346978). Further: nearly all actives have a fitted effect of over 15% in size. The essentials:
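Wild-type HepG2 cells, 2,000/well, settled 5 hr at 37 C and 5% CO2, then compound-treated for 17 hr; caspase-3/7 activity read by luminescent Caspase-Glo 3/7 after 30 min at room temperature.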

Test [3] can be described thus: Caspase-3/7 induction in CHO-K1 cells by small molecules, qHTS cell viability counter screen (AID 1346979). Further: nearly all actives have a fitted effect of over 35% in size. Further: potency means the concentration at half of the fitted maximal effect. The essentials:
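Wild-type CHO-K1 cells were seeded at 1,500 per well, rested 5hr at 37 C, then exposed to compounds in DMSO. After 16hr, CellTiter-Fluor reagent was added and fluorescence read 1hr later as the viability measure.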

Test [4] can be described thus: Caspase-3/7 induction in CHO-K1 cells by small molecules, qHTS assay (AID 1346980). Further: nearly all actives have a fitted effect of over 15% in size. In a few lines: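 Wild-type CHO-K1 cells exposed to compounds for 17hr at 37 C, 5% CO2. Caspase-3/7 activity then measured by Caspase-Glo 3/7 luminescence after 30min at room temperature.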
Test [5] in a line: Caspase-3/7 induction in HepG2 cells by small molecules, qHTS cell viability counter screen (AID 1346981). Further: nearly all actives have a fitted effect of over 30% in size. Further: potency means the concentration at half of the fitted maximal effect. The essentials: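 Treatment of HepG2 cells with DMSO-delivered compounds ran 16 hr at 37 C following a 5-hr pre-incubation of 2,000 cells/well. CellTiter-Fluor fluorescence, read after 1 hr, served as the viability measure in a qHTS format.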
Test [6] has as its target Nuclear receptor subfamily 1 group I member 2 (Homo sapiens) (UniProt O75469). Nature of the test: Human pregnane X receptor (PXR) small molecule agonists, qHTS assay (AID 1346982). Further: nearly all actives have a fitted effect of over 35% in size. Further: potency means the concentration at half of the fitted maximal effect. In a few lines: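 Stable HepG2 line reporting PXR-mediated CYP3A4 expression via luciferase. Treatment: 24 hr with compounds in DMSO at 37 C. Detection: ONE-Glo luminescence.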
Test [7] has as its target Acetylcholinesterase (Homo sapiens) (UniProt P22303). Nature of the test: Acetylcholinesterase (AChE) small molecule antagonists: colormetric cell-based qHTS assay (AID 1347395; calls by dose curve; further: nearly all actives have a fitted effect of over 30% in size). The essentials:
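SH-SY5Y cells, plated overnight at 37 C, were exposed to compounds for 30 min at 37 C and 5% CO2. Acetylthiocholine plus DTNB was then added, and thiocholine from endogenous AChE was quantified colorimetrically after 90 min at 37 C.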

Test [8] shares this target. Nature of the test: Acetylcholinesterase (AChE) small molecule antagonists: enzyme-based qHTS assay (AID 1347397; calls by dose curve; further: nearly all actives have a fitted effect of over 55% in size). To be noted: Potency: AChE enzyme activity inhibition. In a few lines: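 Colorimetric DTNB read-out of thiocholine released from acetylthiocholine by recombinant human AChE (50 mU/mL as dispensed). Compounds were preincubated 30 min at RT before substrate/DTNB addition, with a 10 min RT reaction.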

Test [9] shares this target. The experiment in a line: Acetylcholinesterase (AChE) small molecule antagonists: fluorescence cell-based qHTS assay (AID 1347398; calls by dose curve; further: nearly all actives have a fitted effect of over 50% in size). To be noted: Potency: AChE activity. In a few lines:
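SH-SY5Y, 2,000 cells/well, attached overnight; cmpd 30 min 37 C; acetylthiocholine/Thiolite Green cocktail 40 min RT; fluorescence Ex/Em 490/520 nm.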

The target is the same in test [10]. The experiment in a line: Acetylcholinesterase (AChE) small molecule antagonists: enzyme-based qHTS assay with human liver microsomes (AID 1347399; calls by dose curve; further: nearly all actives have a fitted effect of over 60% in size). To be noted: Potency: qHTS inhibition. The essentials: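 Recombinant human AChE (50 mU/mL in the enzyme mix) and human liver microsomes (0.25 mg/mL final) were preincubated with compound and NADPH (0.25 mg/mL final) for 30 min at 37 C. Acetylthiocholine/DTNB was then added; thiocholine was read colorimetrically after 10 min at room temperature.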

The target in test [11] is Cytochrome P450 2D6 (Homo sapiens) (UniProt P10635). Nature of the test: Cytochrome P450 Family 2 Subfamily D Member 6 (CYP2D6) small molecule antagonists: luciferase reporter qHTS assay (AID 1671196). Further: nearly all actives have a fitted effect of over 50% in size. Further: potency means the concentration at half of the fitted maximal effect. The essentials:
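Chemicals tested for interference with CYP2D6 activity; proluciferin substrate, NADPH regeneration, 1 h at room temperature, luminescent detection.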

Test [12] deals with Cytochrome P450 2C19 (Homo sapiens) (UniProt P33261). The experiment in a line: Cytochrome P450 Family 2 Subfamily C Member 19 (CYP2C19) small molecule antagonists: luciferase reporter qHTS assay (AID 1671197). Further: nearly all actives have a fitted effect of over 65% in size. Further: potency means the concentration at half of the fitted maximal effect. In a few lines:
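Relative luminescence units recorded 20 min after the detection reagent stopped a 1 h, 37C CYP2C19 reaction on proluciferin substrate, which was started by NADPH regeneration following 10 min room-temperature compound preincubation; ketoconazole positive control.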
(In general: In a reporter assay the amount or activity of a reporter protein is the signal.)

The target in test [13] is Cytochrome P450 2C9 (Homo sapiens) (UniProt P11712). The experiment in a line: Cytochrome P450 Family 2 Subfamily C Member 9 (CYP2C9) small molecule antagonists: luciferase reporter qHTS assay (AID 1671198). Further: nearly all actives have a fitted effect of over 50% in size. Further: potency means the concentration at half of the fitted maximal effect. In a few lines: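 P450-Glo proluciferin substrate with CYP2C9 enzyme; 10 min RT preincubation, then NADPH regeneration 1 h at 37C; luciferin detection reagent 20 min RT, luminescence in relative luminescence units.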

Test [14] deals with Cytochrome P450 1A2 (Homo sapiens) (UniProt P05177). Nature of the test: Cytochrome P450 Family 1 Subfamily A Member 2 (CYP1A2) small molecule antagonists: luciferase reporter qHTS assay (AID 1671199). Further: nearly all actives have a fitted effect of over 50% in size. Further: potency means the concentration at half of the fitted maximal effect. The essentials: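 Read-out is luminescence from luciferin detection reagent (20 min) proportional to CYP1A2 activity; compounds in DMSO preincubated 10 min with enzyme and proluciferin substrate, then NADPH regeneration solution, 1 h, room temperature.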

The target of test [15] is Voltage-gated inwardly rectifying potassium channel KCNH2 (Homo sapiens) (UniProt Q12809). The experiment in a line: Human Ether-a-go-go-Related Gene (hERG) channel small molecule antagonists: fluorescence cell-based qHTS assay (AID 1671200). The essentials: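 U2OS cells expressing the channel were plated at 1000 cells/well, incubated overnight at 37 C, then loaded with FluxOR II thallium-sensitive dye for 1 h at room temperature in the dark, with a further 10 min at room temperature before stimulation.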
For orientation: Block of hERG is tested as a sign of cardiac risk.

The target in test [16] is Nuclear receptor subfamily 1 group I member 2 (Rattus norvegicus) (UniProt Q9R1A7). The experiment in a line: Rat pregnane X receptor (rPXR) activation by small molecules, qHTS assay (AID 1346983). Further: nearly all actives have a fitted effect of over 20% in size. The settings on record: rPXR luciferase reporter cells, One-Glo luminescence, 24 h; stronger effect = higher value. The essentials: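 Cell-based rPXR activation assay: rPXR cells, 2,000 per well, rested 5hr at 37 C, then exposed to compounds in DMSO for 24 hr at 37 C. Luciferase activity read by One-Glo luminescence after 30 min at room temperature.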

For test [17], the target named is Nuclear receptor subfamily 1 group I member 2 (Homo sapiens) (UniProt O75469). Nature of the test: Human pregnane X receptor (PXR) activation by small molecules, qHTS assay (AID 1346985). Further: nearly all actives have a fitted effect of over 40% in size. The essentials: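 DPX-2 cells (HepG2 co-transfected with a PXR response element and a CYP3A4-promoter luciferase construct) were seeded at 2,000 per well, rested 5 hr at 37C, then exposed to DMSO-dissolved compounds for 24 hr. Activation was read as luciferase luminescence.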

The target of test [18] is Cytochrome P450 3A4 (Homo sapiens) (UniProt P08684). Nature of the test: Cytochrome P450 Family 3 Subfamily A Member 4 (CYP3A4) small molecule antagonists: luciferase reporter qHTS assay (AID 1671201). Further: nearly all actives have a fitted effect of over 50% in size. Further: potency means the concentration at half of the fitted maximal effect. In a few lines: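 P450-Glo CYP3A4 system with proluciferin substrate; compounds preincubated 10 min RT with enzyme-substrate mix, then NADPH regeneration added for 1 h RT. Detection reagent 20 min, luminescence read as relative luminescence units.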

“And” between values parts separate entries of the source, which are not always exact repeats. Equal entries are not always repeated. Results filed as inconclusive are left out. Where a structure was tested more than once in an assay, its records may differ in their call. The source made the active and inactive calls. Unless noted, the call rests on the fitted dose curve; in most records, active means well fitted curve in the direction sought with a large enough effect in the repeat runs; inconclusive means weak or mixed curves; inactive means no such curve, though single readings can be large; an effect the other way counts as inactive or inconclusive.
On the % scale 0 is the no-effect control and ±100 the full control effect.

Chain of Cytochrome P450 3A4 (Homo sapiens) (P08684 whole entry, looked up): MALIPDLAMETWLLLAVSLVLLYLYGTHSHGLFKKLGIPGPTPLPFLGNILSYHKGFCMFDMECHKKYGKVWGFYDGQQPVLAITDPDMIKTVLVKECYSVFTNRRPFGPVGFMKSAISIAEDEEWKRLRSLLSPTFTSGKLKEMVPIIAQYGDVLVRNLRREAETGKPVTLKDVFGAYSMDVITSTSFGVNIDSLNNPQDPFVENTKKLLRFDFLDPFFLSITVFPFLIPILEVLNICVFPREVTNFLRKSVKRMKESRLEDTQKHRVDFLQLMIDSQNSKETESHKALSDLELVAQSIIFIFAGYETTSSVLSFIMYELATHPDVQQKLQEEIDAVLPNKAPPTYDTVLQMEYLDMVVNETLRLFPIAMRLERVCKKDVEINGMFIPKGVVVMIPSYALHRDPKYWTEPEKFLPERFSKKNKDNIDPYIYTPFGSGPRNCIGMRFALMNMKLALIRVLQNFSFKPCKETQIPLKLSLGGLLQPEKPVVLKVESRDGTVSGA
Chain of Cytochrome P450 1A2 (Homo sapiens) (P05177 whole entry, looked up): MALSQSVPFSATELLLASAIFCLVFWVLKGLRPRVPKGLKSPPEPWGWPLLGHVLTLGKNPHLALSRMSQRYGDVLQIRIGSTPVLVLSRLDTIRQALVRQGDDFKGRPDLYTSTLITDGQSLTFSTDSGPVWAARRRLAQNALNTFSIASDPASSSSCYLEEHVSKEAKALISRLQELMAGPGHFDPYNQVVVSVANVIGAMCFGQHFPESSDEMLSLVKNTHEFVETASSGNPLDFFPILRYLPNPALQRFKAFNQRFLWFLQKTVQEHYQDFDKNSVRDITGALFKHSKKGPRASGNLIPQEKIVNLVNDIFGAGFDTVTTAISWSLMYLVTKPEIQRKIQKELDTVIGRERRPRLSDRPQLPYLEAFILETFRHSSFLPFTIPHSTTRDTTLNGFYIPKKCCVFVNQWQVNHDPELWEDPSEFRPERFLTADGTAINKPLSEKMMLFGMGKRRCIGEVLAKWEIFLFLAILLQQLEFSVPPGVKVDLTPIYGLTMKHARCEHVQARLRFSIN
Chain of Cytochrome P450 2C19 (Homo sapiens) (P33261 whole entry, looked up): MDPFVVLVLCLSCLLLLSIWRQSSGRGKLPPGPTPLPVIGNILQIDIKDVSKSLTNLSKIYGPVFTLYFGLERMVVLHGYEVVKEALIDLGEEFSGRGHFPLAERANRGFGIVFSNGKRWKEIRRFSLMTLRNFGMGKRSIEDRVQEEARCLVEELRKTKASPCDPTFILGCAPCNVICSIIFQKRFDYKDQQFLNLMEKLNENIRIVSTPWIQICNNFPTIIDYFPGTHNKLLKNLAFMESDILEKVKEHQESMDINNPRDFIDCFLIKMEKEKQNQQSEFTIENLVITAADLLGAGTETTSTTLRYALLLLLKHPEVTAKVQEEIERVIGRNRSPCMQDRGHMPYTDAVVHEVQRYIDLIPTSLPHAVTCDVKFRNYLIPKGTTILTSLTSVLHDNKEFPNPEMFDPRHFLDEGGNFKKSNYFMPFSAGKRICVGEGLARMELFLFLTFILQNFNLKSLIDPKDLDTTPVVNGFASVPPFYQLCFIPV
Chain of Voltage-gated inwardly rectifying potassium channel KCNH2 (Homo sapiens) (Q12809 whole entry, looked up): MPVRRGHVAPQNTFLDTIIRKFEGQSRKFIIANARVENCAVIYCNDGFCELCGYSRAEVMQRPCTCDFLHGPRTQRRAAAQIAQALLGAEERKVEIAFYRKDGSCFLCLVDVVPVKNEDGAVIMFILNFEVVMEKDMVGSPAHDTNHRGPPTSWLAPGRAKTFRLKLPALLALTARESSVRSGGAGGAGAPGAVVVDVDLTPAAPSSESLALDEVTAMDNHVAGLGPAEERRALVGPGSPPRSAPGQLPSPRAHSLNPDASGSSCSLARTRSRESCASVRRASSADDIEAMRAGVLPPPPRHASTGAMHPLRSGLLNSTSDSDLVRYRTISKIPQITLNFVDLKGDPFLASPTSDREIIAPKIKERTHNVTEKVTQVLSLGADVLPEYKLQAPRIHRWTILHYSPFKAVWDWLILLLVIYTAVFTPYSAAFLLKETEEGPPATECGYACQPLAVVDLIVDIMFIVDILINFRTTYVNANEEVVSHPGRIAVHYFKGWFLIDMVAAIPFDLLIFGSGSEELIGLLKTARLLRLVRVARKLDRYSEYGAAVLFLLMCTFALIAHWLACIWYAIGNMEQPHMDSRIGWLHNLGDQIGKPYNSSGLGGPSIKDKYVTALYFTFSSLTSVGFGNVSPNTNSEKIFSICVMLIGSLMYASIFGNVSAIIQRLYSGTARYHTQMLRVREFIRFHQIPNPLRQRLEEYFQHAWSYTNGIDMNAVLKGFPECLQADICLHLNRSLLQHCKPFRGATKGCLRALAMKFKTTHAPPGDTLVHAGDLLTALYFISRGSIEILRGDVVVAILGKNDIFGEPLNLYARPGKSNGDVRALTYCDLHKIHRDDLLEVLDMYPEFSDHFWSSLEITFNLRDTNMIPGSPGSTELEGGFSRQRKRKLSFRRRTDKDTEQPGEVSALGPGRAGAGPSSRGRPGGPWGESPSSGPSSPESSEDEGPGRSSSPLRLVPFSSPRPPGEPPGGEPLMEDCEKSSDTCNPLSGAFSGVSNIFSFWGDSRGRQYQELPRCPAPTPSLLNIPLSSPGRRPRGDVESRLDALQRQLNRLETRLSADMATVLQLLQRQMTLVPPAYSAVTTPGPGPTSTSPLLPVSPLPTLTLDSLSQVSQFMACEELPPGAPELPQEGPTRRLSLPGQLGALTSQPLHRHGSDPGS
Chain of Cytochrome P450 2C9 (Homo sapiens) (P11712 whole entry, looked up): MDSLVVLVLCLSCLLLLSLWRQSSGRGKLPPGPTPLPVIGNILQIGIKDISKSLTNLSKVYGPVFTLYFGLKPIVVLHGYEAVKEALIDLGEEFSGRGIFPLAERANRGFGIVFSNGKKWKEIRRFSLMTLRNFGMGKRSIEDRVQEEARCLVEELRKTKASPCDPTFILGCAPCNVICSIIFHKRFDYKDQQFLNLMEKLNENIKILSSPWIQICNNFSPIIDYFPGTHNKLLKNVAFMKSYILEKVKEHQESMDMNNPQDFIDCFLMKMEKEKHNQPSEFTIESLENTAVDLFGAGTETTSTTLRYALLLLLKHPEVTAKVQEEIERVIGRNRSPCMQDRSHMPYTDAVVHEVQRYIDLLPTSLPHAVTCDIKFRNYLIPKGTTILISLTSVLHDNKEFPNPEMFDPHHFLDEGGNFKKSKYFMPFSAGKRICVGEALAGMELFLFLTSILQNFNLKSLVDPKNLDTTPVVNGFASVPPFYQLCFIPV
Chain of Nuclear receptor subfamily 1 group I member 2 (Homo sapiens) (O75469 whole entry, looked up): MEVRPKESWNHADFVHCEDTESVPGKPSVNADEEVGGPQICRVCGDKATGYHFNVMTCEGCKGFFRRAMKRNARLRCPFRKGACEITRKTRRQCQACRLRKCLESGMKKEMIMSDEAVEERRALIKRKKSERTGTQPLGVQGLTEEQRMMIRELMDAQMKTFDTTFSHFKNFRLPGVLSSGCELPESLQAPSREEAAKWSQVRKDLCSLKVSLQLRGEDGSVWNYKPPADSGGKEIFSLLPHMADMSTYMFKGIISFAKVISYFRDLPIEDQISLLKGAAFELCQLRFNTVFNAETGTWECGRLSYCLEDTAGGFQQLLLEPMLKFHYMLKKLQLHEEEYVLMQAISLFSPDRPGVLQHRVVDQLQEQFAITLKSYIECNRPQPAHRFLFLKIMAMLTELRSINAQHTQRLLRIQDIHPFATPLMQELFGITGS
Chain of Acetylcholinesterase (Homo sapiens) (P22303 whole entry, looked up): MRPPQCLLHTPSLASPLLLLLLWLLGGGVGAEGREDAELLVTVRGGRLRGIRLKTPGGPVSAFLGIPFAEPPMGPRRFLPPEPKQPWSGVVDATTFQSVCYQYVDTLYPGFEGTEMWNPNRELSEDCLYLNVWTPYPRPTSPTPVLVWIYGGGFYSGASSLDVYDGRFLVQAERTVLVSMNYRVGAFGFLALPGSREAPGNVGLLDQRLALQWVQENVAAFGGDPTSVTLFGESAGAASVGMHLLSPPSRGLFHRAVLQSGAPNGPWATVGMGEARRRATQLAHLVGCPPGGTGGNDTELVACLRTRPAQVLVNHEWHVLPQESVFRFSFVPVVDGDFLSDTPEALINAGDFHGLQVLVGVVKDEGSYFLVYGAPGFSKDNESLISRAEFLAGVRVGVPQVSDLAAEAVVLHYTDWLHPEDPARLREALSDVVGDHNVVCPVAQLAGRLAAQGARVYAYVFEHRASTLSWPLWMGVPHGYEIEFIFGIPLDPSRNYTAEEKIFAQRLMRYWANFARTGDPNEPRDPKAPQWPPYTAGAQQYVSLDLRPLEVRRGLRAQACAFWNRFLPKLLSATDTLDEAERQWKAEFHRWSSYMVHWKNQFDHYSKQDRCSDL
Chain of Cytochrome P450 2D6 (Homo sapiens) (P10635 whole entry, looked up): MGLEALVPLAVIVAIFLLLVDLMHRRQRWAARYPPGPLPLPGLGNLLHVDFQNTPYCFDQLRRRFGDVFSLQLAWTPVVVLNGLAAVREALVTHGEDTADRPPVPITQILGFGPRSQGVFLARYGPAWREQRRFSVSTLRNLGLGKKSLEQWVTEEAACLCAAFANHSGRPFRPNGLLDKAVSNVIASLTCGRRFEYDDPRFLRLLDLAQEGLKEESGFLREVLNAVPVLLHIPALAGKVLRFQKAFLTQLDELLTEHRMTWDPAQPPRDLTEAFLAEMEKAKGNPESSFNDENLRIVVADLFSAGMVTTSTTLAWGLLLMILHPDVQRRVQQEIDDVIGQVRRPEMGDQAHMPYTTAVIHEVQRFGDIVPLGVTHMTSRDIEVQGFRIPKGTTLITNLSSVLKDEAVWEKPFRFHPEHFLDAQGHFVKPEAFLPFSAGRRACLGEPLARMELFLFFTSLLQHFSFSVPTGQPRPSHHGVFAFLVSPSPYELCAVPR

For `O=[N+]([O-])c1ccc(Nc2ccccc2)cc1`, the Potency is 39.8 µM (active) and 48.6 µM (active) in test [1]; 48.9 µM (active) and 48.6 µM (active) in test [3]; 48.9 µM (active) and 24.3 µM (active) in [5]; 30.9 µM (active) and 48.6 µM (active) in test [6]; 32 µM (active) and 35.6 µM (active) in test [11]; 8.03 µM (active) and 20 µM (active) in test [12]. In addition, the Potency in test [13] is 32 µM (active) and 35.6 µM (active); in [14], 12.7 µM (active) and 22.4 µM (active). For the same compound, the Potency entry in [2], in [4], in test [7], in test [8], in test [9] and in test [10] was “inactive” in each case. Besides, the Potency entry in [15] is “inactive”.
Take `ClCC(Cl)CCl`: the Potency result in test [1], in [2], in test [3], in [4], in test [5] and in test [6] was “inactive” each time. In addition, the Potency entry in test [7], in test [8], in [9], in test [10], in test [12] and in test [13] was “inactive” each time. Besides, the Potency entry in [15] was “inactive”. The Potency in test [11] was 28.5 µM (active) and inactive; in [14] it was 44.8 µM (active).
As for `CCNc1nc(Cl)nc(NC(C)(C)C#N)n1`, the Potency result in [1], in test [2], in test [3], in test [4], in [5] and in test [7] was “inactive” throughout. The Potency result in test [8], in [9], in [10], in test [11], in test [12] and in [13] was “inactive” throughout. Further, the Potency entry in test [15] was “inactive”. Also, the results for the Potency in test [6] and in test [14] were 61.1 µM (active) and 39.9 µM (active), respectively.
Take `O=C1Nc2ccc(Cl)cc2C(c2ccccc2)=NC1O` (stereo not given): the Potency entry in test [1], in test [2], in test [3], in test [4], in test [5] and in test [7] was “inactive” each time. The Potency result in test [8] and in [9] was “inactive” throughout. The Potency in test [6] is 38.9 µM (active) and 46.1 µM (active). Moreover, in test [16], the max activation is 0.163% (inactive). Besides, the result in test [17] was inactive.
Consider `C[N+](C)(C)C`, for which the Potency result in test [1], in test [2], in test [3], in test [4], in [5] and in test [6] was “inactive” each time. The Potency entry in [7], in test [8], in [9], in test [10], in test [11] and in [12] was “inactive” in each case. Further, the Potency result in test [13], in test [14] and in [18] was “inactive” throughout.
Take `Brc1ccc(Br)cc1`: the Potency result in [1], in test [2], in [3], in test [4], in test [5] and in test [6] was “inactive” each time. Besides, the Potency entry in test [7], in test [8], in [9], in test [10], in test [11] and in test [12] was “inactive” throughout. Moreover, the Potency entry in test [13], in test [14], in test [15] and in test [18] was “inactive” in each case.
As for `c1ccc(C2CO2)cc1` (stereo not given), the Potency result in [1], in [2], in [3], in test [4], in test [5] and in [6] was “inactive” in each case. Further, the Potency result in test [7], in test [8], in [9], in [10], in [11] and in test [14] was “inactive” throughout. For the same compound, the Potency result in test [15] was “inactive”. The Potency entry in test [12] is “inactive and 35.6 µM (active)”; in test [13] it was “inactive and 71 µM (active)”.
In the case of `CN(C)P(=O)(N(C)C)N(C)C`, the Potency entry in test [1], in test [2], in [3], in test [4], in [5] and in test [6] was “inactive” each time. Besides, the Potency result in [7], in test [8], in [9], in [10], in test [11] and in [12] was “inactive” in each case. Further, the Potency result in test [13], in test [14], in test [15] and in test [18] was “inactive” throughout.
`O=NN1CCOCC1`: the Potency entry in test [1], in test [2], in test [3], in [4], in [5] and in test [6] was “inactive” each time. Further, the Potency entry in test [7], in test [8], in test [9], in [10], in [11] and in test [12] was “inactive” in each case. Also, the Potency entry in test [13], in test [14], in [15] and in [18] was “inactive” each time.
Consider `CC(C)COC(=O)c1ccccc1C(=O)OCC(C)C`, for which the Potency entry in test [1], in [2], in test [3], in test [4], in test [5] and in test [6] was “inactive” throughout. Moreover, the Potency result in [7], in [8], in [9], in [10], in [11] and in [18] was “inactive” each time. In addition, the Potency in test [12] is 10 µM (active) and 11.2 µM (active); in [13] it was 28.3 µM (active) and 11.2 µM (active); in test [14], 12.6 µM (active) and 8.94 µM (active).
`CCCCCCCCCCCCCl`: the Potency result in test [1], in [2], in [3], in test [4], in test [5] and in test [6] was “inactive” each time. The Potency result in test [7], in test [8], in [9], in [10], in test [11] and in [12] was “inactive” throughout. The Potency result in test [13], in test [14] and in [15] was “inactive” throughout. Besides, the Potency in test [18] was 31.3 µM (active) and inactive.
